# This excerpt belongs to a sample that is enriched for hits.
# TbPYK inhibitor: inhibitors of Trypanosoma brucei pyruvate kinase | Potency, µM (titrated, usually from 76.8 µM), for the others: at the highest dose activity, negative = inhibition, hits mostly inhibitors | Q57TT1 | 0.12% of 410,000 active | TbPYK enzyme, Kinase-Glo Plus ATP luminescence, 45 min; further: potency means the concentration at half of the fitted maximal effect; on the % scale 0 is the no-effect control and ±100 the full control effect; nearly all actives have a fitted effect of over 50% in size
#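 Readout: single end-point luminescence (Kinase-Glo Plus, 10 min). Reaction conditions were TbPYK/substrate plus 130 uM ADP, 45 min at RT, pH 7.2 TEA buffer. No-enzyme wells served as controls, and data were normalized before concentration-response fitting.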
# RE007 growth inh: less growth of the S. pombe RE007 Vpr strain; AID 651644; 0.21% of 360,000 active; Potency, µM (doses to about 92.2 µM), for the others: at the highest dose activity change, negative = less growth, most hits filed as inhibitors; S. pombe RE007 Vpr strain, BacTiter-Glo ATP luminescence, 24 h; active means well fitted falling curve with a large enough effect; inconclusive means small, poorly fitted or top-dose-only effect; inactive means no such curve, though single readings can be large or run the other way; further: potency means the concentration at half of the fitted maximal effect; on the % scale 0 is the no-effect control and ±100 the full control effect; nearly all actives have a fitted effect of over 50% in size
#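 Fission yeast strain RE007, carrying one chromosomally integrated HIV-1 vpr copy, was seeded at OD 0.01 in PMG+AL medium with 23 nL pinned compound. After 24 h at 30 °C and 99% humidity, viability was read by BacTiter-Glo luminescence.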
# Cycloheximide cs: counter-screen hit for Shiga toxin inhibitors, cycloheximide. max response, %. cell reporter, cycloheximide protein synthesis inhibition counterscreen. 12% of 300,000 active. AID 2314; in the data active means max response mostly above about 13%, no sharp cut-off; inactive means mostly below about 14%; further: read at 38.3 µM for the half of the compounds with a filed dose; 0% is about no effect
# LmPK inhibitor: LmPK (Leishmania mexicana) enzyme inhibition | purified LmPK, Kinase-Glo ATP luminescence, 1 h | 0.37% of 290,000 active | Q27686 | Potency, µM (top dose mostly 57.5 µM), without a hit: top-dose activity change, negative = inhibition, most hits filed as inhibitors; further: potency means the concentration at half of the fitted maximal effect; on the % scale 0 is the no-effect control and ±100 the full control effect
# Target sequence (Q27686 whole entry, looked up): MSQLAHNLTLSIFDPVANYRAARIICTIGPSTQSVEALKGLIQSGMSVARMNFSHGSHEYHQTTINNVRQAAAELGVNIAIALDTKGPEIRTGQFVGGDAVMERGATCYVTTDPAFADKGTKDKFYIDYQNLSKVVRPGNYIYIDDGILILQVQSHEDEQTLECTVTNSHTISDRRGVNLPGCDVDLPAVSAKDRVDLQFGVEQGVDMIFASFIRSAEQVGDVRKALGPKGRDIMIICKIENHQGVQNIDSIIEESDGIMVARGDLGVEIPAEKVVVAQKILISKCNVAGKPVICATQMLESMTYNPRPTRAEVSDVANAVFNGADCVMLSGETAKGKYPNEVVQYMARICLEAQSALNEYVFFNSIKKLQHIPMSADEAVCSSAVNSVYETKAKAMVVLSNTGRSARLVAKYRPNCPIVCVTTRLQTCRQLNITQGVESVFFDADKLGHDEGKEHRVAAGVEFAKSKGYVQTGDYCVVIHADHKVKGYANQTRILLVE
#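 Purified LmPK (0.1 nM) converted ADP (0.1 mM) to ATP with PEP (0.5 mM) in imidazole buffer pH 7.2 with KCl and MgCl2, 1 h at room temperature. ATP was read by Kinase-Glo luminescence; data normalized to uninhibited and no-enzyme controls.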
# Shiga toxin inh: blocks Shiga toxin action in Vero cells. Vero cells, Shiga toxin protein synthesis inhibition reporter. 9.2% of 290,000 active. inhibition, % at 38.7 µM; in the data active means inhibition mostly above about 28%, no sharp cut-off; inactive means mostly below about 43%; further: 0% is about no effect
# Giardia FBPA inh: Giardia lamblia aldolase inhibition; A8B2U2; purified Giardia FBPA; Potency, µM (titrated, usually from 59.6 µM), without a hit: at the highest dose activity, negative = inhibition, hits mostly inhibitors; 0.71% of 290,000 active; AID 2451; further: potency means the concentration at half of the fitted maximal effect; on the % scale 0 is the no-effect control and ±100 the full control effect; nearly all actives have a fitted effect of over 55% in size
# Target sequence (A8B2U2 whole entry, looked up): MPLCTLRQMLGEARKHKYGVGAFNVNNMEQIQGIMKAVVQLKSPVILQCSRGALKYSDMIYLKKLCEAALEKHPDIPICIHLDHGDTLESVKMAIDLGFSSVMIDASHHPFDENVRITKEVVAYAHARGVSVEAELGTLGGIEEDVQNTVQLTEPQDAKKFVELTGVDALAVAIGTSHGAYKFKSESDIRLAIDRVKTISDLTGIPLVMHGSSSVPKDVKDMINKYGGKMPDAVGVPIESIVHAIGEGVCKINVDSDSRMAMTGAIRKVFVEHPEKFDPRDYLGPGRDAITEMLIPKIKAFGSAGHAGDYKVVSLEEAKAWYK
#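 Giardia FBPA (40 nM reagent) was preincubated 10 min at RT with compound (up to 57.5 uM final), then substrate plus GAPDH/TPI/NAD/arsenate coupling system with diaphorase/resazurin was added; resorufin fluorescence (525/598 nm) was read after 20 min.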
# Starred values were filed as active, the others as inactive; ? = inconclusive; · = no result shown; [ ] = dose if it differs, or a comment. Unless noted, the call rests on the fitted dose curve; in most records, active means well fitted curve in the direction sought with a large enough effect; inconclusive means small, poorly fitted or top-dose-only effect, or another doubt; inactive means no such curve, though single readings can be large; an effect the other way counts as inactive or inconclusive.
SMILES,TbPYK inhibitor,RE007 growth inh,Cycloheximide cs,LmPK inhibitor,Shiga toxin inh,Giardia FBPA inh
CC(C)C[C@@H](CSc1ccc(Br)cc1)N1CCN(CCc2ccccc2)CCC1=O,1.4%,-7.1%,9.8,-0.7%,-12.7,0.5%
COc1ccc(-c2cn3cccnc3n2)cc1NC(=O)c1cc(C)cc(C)c1,2.5%,·,·,·,·,·
CCOC(=O)CSc1ncnc2c1cnn2-c1ccc(Cl)cc1,-3.0%,-23.3%,-1.2,-2.7%,-17.7,0.5%
CCc1ccccc1NC(=O)Cn1c(=O)nc(-c2ccccc2)c2ccccc21,2.6%,·,·,·,·,·
CCOc1ccc2nc(NC(=O)CN3CCOCC3)sc2c1,-7.1%,17.0%,36.7*,-0.2%,87.3*,-2.7%
Cc1ccc(C)c(SCC(=O)NCC(c2ccco2)N2CCCCC2)c1 (stereo not given),1.4%,-28.3%,·,·,·,·
Nc1cc(Cl)ccc1C(=O)OCC(=O)N1CCCC1,-6.1%,0.9%,17.3*,-9.2%,35.0,2.9%
CCOc1ccc(C(=O)CCC(=O)O)cc1,-6.3%,0.7%,2.3,0.1%,-14.3,-1.9%
CCN1CCN(Cc2oc(CO)cc(=O)c2O)CC1,1.6%,-20.9%,-8.5,-2.9%,-19.6,-2.9%
O=C(Cc1c(F)cccc1Cl)Nc1ccccc1-c1ccccc1,-0.5%,5.4%,-4.2,6.5%,0.9,4.7%
COc1cccc(-c2nnn(CC(=O)N3CCCCC3)n2)c1,-0.2%,12.4%,21.3*,-3.1%,41.2*,11.7%
Cc1ccc(NCC(=O)c2ccc(C)cc2)cc1,6.2%,-26.6%,39.0*,-1.3%,48.0*,-9.5%
COc1cccc(Oc2ccc(C(F)(F)F)cc2NC(=O)c2cccc(F)c2)c1,10.3%,-18.7%,-1.9,-0.8%,-1.3,7.8%
CCOc1ccc(-c2nc(C#N)c(NCc3ccco3)o2)cc1,-2.3%,-6.7%,23.4*,1.1%,46.2*,-6.6%
COc1ccc(CNC(=O)CCc2c(C)nc3c(c(C)nn3-c3ccccc3)c2C)cc1,4.1%,·,·,·,·,·
O=C(O)CCC(=O)/C=C/c1ccccc1,-5.0%,36.7%,-1.4,0.8%,7.3,10.6%
O=C(/C=C/c1ccc(Cl)cc1)NC1CCS(=O)(=O)C1 (stereo not given),5.4%,-4.3%,-1.6,-6.9%,12.0,-0.7%
Cc1cnn(C(=S)NCCc2ccccc2)c1,-4.9%,-4.9%,34.5*,0.5%,77.4*,-14.4%
C=CCC(O)[C@H](Cc1cnc2ccccc2c1)[C@H](/C=C/CCCC)c1ccccc1 (stereo not given in full),·,·,9.0,·,9.7,-3.7%
COc1cccc(CNC(=O)CN2C(=O)CSc3ccc(S(=O)(=O)N4CCCCC4)cc32)c1,3.7%,-13.2%,1.8,9.5%,-0.6,-5.6%
CCS(=O)(=O)N1Cc2ccccc2CC1C(=O)Nc1nc(C)cs1 (stereo not given),3.7%,2.5%,42.5*,2.8%,84.9*,-3.3%
COc1ccc(OC)c(CNC(=O)c2cc(S(=O)(=O)N3CCC(C)CC3)cn2C)c1,4.5%,·,·,·,·,·
O=C(N/N=C/c1c(O)n(CCC2=CCCCC2)c(=S)[nH]c1=O)c1ccccc1,-5.0%,10.4%,34.9*,1.6%,37.6*,?
CS(=O)(=O)N1N=C(c2ccc3nccnc3c2)CC1c1ccccc1 (stereo not given),-7.0%,21.0%,17.0*,4.2%,34.7,-0.3%
CCN(CC)CCCOc1ccc(C)cc1Br,13.1%,-11.8%,5.9,2.2%,8.7,-18.0%
SMILES,TbPYK inhibitor,RE007 growth inh,Cycloheximide cs,LmPK inhibitor,Shiga toxin inh,Giardia FBPA inh
CCc1ccccc1NC(=S)N1CCCCCC1,6.4%,9.2%,1.3,-10.2%,-10.6,·
COc1ccc(Cc2c(C3CCCCC3)nc3cc(C)c(Br)c(C)n23)c(C)c1,5.7%,3.1%,·,·,·,·
O=C(/C=C/c1cccs1)N1CCCCC1,-7.2%,5.9%,39.3*,?,61.0*,2.6%
COc1ccc(/C=N/NC(=O)c2ccn[nH]2)cc1CSc1ccccn1,-8.1%,3.7%,64.7*,-3.3%,74.6*,-3.5%
COc1ccc(CC2=CC(=O)c3ccccc3C2=O)cc1,?,?,55.8*,-7.1%,123.3*,?
CCCCN(C(=O)CSCc1c(C)noc1C)c1c(N)n(CCCC)c(=O)[nH]c1=O,-6.6%,-0.2%,·,·,·,·
c1cc(-c2cnn3cc(-c4ccc(OCCN5CCCCC5)cc4)cnc23)ccn1,3.3%,·,39.7*,·,27.3*,10.1%
N#Cc1nc(-c2ccc(OCc3ccccc3)cc2)oc1NCc1cccnc1,-2.6%,-20.7%,2.4,4.0%,39.8,-1.1%
O=C(O)C1C2C=CC(O2)C1C(=O)NCc1ccc(Cl)cc1 (stereo not given),-4.4%,35.5µM*,4.1,-1.9%,-3.9,2.9%
COc1cc(/C=N/NC(N)=O)ccc1OCC(=O)Nc1cc(C)c(C)cc1Br,1.3%,15.9%,14.7,5.5%,-4.4,-5.0%
COCC(=O)N1CCC(Oc2ccc(C(=O)N3CCCCCC3)cc2)CC1,1.0%,0.9%,-3.3,-8.5%,1.0,5.9%
O=C(c1ccccc1)c1ccc2ccccc2n1,-4.3%,-22.6%,38.9*,-0.9%,73.6,-1.7%
CCCCN(C)C(=O)CCCc1c[nH]c2ccccc12,-6.3%,0.1%,17.5*,7.9%,42.3*,0.6%
COc1cc(C(c2c(C)[nH][nH]c2=O)c2c(C)[nH][nH]c2=O)ccc1OC(=O)c1ccccc1OC,9.5%,·,-5.0,·,-6.2,·
COc1ccc2nc(N3C(=O)CNC3=S)sc2c1,-29.9%,-20.4%,51.3*,?,49.8,?
Fc1ccccc1CSc1ccc(-c2ccco2)nn1,-6.8%,3.4%,49.7*,0.2%,119.6*,-1.0%
CN(C)C(CNC(=O)C1CCN(C(=O)/C=C/c2ccccc2)CC1)c1ccccc1 (stereo not given),1.5%,-14.7%,38.3*,-8.6%,59.0*,-0.8%
O=c1c2ccccc2nc(SCc2nnc(-c3ccccc3Br)o2)n1Cc1ccco1,-3.6%,14.2%,17.2*,0.5%,-9.0,5.0%
CC1(C)Cc2c(cnn2-c2cccc(F)c2)C(NC(=O)C2CCOCC2)C1 (stereo not given),-9.0%,2.3%,9.1,2.2%,18.3,·
O=C(Nc1ccc2[nH]ncc2c1)c1ccccc1Br,3.1%,4.3%,17.8*,1.1%,21.6,5.7%
Cc1cc(C=C2C(=O)c3ccccc3C2=O)c(C)n1-c1cccc(C(=O)O)c1,3.0%,1.8%,43.3*,11.9%,103.9*,?
O=c1c2c3c(sc2ncn1/N=C/c1cccnc1)CCCC3,4.4%,-22.7%,25.8*,-0.5%,100.2*,5.7%
CCSc1ccc(NC(=O)c2cccnc2)cc1,-10.1%,43.9%,33.5*,-5.6%,47.4,0.6%
O=C1C=C(NC2=CC3OC(c4ccccc4)OCC3OC2=O)CCC1 (stereo not given),-17.8%,-26.7%,27.0*,-2.9%,35.3*,5.2%
COc1ccc2nc(NC(=O)c3c(C)noc3C)sc2c1,-6.0%,?,·,·,·,·
CC(=O)c1cccc(NC(=O)Cn2nc(C(F)(F)F)c3c2CCC3)c1,1.0%,·,·,·,·,·
C/C(=N/N=C/c1ccccc1O)c1ccccc1O,0.0%,-13.9%,43.4*,-6.2%,89.0*,3.7%
CC(=O)C(C)Oc1ccc(Cc2ncc(C(F)(F)F)cc2Cl)cc1 (stereo not given),-0.6%,-9.7%,-1.2,-3.7%,10.6,3.2%

# Screening results: PubChem, National Center for Advancing Translational Sciences (NCATS)
